The source of these data is the supplement of paper PMC11172423.

Values without a mark were called inactive.

The test has as its system Falciformispora senegalensis CBS197.79. In words: growth relative to untreated control; higher = less inhibition, active = 20 or less. The conditions noted are these: 25 µM. The essentials: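 Growth was expressed as metabolic activity relative to the untreated growth control, with both corrected using a blank of medium plus dye. Hyphal fragments of M. mycetomatis MM55 or F. senegalensis CBS197.79 were suspended to 68–72% transmission at 660 nm in colourless RPMI 1640 containing L-glutamine and MOPS. In 96-well plates they were exposed to compound at 100 or 25 µM for 7 days at 37 °C, and viability was read with MTS (2 h, 490 nm) or resazurin (600 nm).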
`Clc1ccc(Nc2nc3cnc(NC4CC4)nc3n2C2CCNCC2)cc1Cl`: the growth is 76.9%.
As for `NC(=O)C(c1ccccc1)(c1ccccc1)[C@@H]1CCN(CCc2ccc3c(c2)CCO3)C1`, the figure is 95.3%.
As for `Clc1cccc2cnsc12`, the figure is 96.1%; as for `CC(C)Nc1ncc2nc(Nc3cc(C(F)(F)F)cc(C(F)(F)F)c3)n(C3CCNCC3)c2n1`, 104%.
Turning to `CCOc1ccc(-c2nc(NC(=O)Cc3cccc(OC)c3)sc2C)cc1`, the growth was 93.7%.
As for `FC(F)(F)c1cc(Cl)cc(Nc2nc3cnc(NC4CCOCC4)nc3n2C2CCNCC2)c1`, the figure is 93.9%; as for `CC(C)(C)Cn1c(N)nc2ccc(-c3[nH]c(C(C)(C)C)nc3-c3ccc(F)cc3)nc21`, 100%; as for `Cc1cc2c(cc1Cl)N(C(=O)Nc1cc(F)cc(-c3cncnc3)c1)CC2`, 87%.
Regarding `COc1ccc(Cl)cc1-c1nc(C(=O)NCCN2CCCCC2)c(C(C)C)s1`, the growth is 94.5%.
As for `FC(F)(F)c1cc(Cl)cc(Nc2nc3cnc(NC4CCC4)cc3[nH]2)c1`, the figure is 70.6%; as for `O=C(NC1CCCc2c1[nH]c1ccc(Cl)cc21)c1ccccn1` (centres undefined), 107%.
On to `C[C@H](NC(=O)c1cc2ccc(F)cc2[nH]1)c1ccccc1`, for which the growth was 91.5%.
Regarding `CC[C@H](C)[C@@H]1NC(=O)c2csc(n2)[C@H]([C@@H](C)CC)NC(=O)c2csc(n2)CNC(=O)c2nc1oc2C`, the growth is 83.8%.
As for `CCCN1CCC=C(c2cc(-c3ccc(C)cc3)no2)C1`, the figure is 103%.
